According to PubChem BioAssay AID1347071 (National Center for Advancing Translational Sciences (NCATS), 2019):
Screen size: about 410,000 compounds; about 260 (0.063%) were called active. Not shown: some 2% with an inconclusive outcome. For the sample, actives were picked, then their nearest neighbours and some compounds at random. A number with no mark means an inactive call. Calls come from the whole dose curve; as a rule, active = well fitted activation curve with a large enough effect; inconclusive = small, poorly fitted or top-dose-only effect; inactive = no such curve, though single readings can be large or run the other way.

Test: qHTS for compounds that reverse cellular toxicity of Amyloid beta (A-beta) peptide in yeast: Primary Screen; note: nearly all actives have a fitted effect of over 55% in size
Conditions: yeast expressing A-beta42, growth rescue, OD600, 48 h; series mostly up to 46.1 µM; growth rescue: at the top concentration
Description: The A-beta peptide is produced by the processing of the amyloid precursor protein (APP) by two proteases, beta and gamma secretases. […] A-beta42 is regarded as the most amyloidogenic form due to its hydrophobicity; however, precisely how A-beta42 induces neurotoxicity is unclear. To understand further this biology and its potential therapeutic implications for human neurodegenerative disease, a quantitative high-throughput screen for compounds that reverse the cellular toxicity of the A-beta peptide was developed. A yeast based screen was used because it recapitulates the salient feature of protein mis-folding disorder accurately. This cell-based phenotypic screen provides a significant, unbiased advantage by letting the compounds and models inform us which proteins or pathways are most relevant. The ideal chemical candidates would therefore have activity in both our primary yeast and secondary neuronal toxicity assays, as well as in mouse models. They will be valuable tools for dissecting diverse protein homeostasis pathologies and could potentially become the focus for future pre-clinical development. For this luminescence assay, inhibition of A-beta rescues the toxic effect in the yeast cell, resulting in increase of signals and the desired phenotype of "Activator". This screen is run against the Molecular Libraries Small Molecule Repository (MLSMR) and the NCGC Sytravon Library Collection.
NIH Chemical Genomics Center [NCGC]
NIH Molecular Libraries Probe Centers Network [MLPCN]
Assay Submitter (PI): Susan Lindquist, Whitehead Institute, Massachusetts Institute of Technology
[1] Vassar R,et al (1999). Beta-secretase cleavage of Alzheimer's amyloid precursor protein by the transmembrane aspartic protease BACE. Science. 286: 735-741.
[2] Yan R, et al (1999). Membrane-anchored aspartyl protease with Alzheimer's disease beta-secretase activity. Nature. 402: 533-536.
Two and a half microliter / well of yeast growth medium were dispensed in a 1536 assay plate. Compounds were pinned using the Kalypsys robotic system followed by addition of 2.5 uL / well yeast solution. The assay plates were incubated at 30 C. After 48 hr, the absorbance signal at 600 nm was obtained using the PerkinElmer ViewLux plate reader to assess yeast growth. The data was normalized to the positive control of an equimolar mixture of ferric chloride (FeCl3) and clioquinol and to the negative control DMSO.

Row | SMILES | growth rescue [%] | Potency
1 | O=C(NC1(C(F)(F)F)N=C(c2ccccc2)N(C2CCCCC2)C1=O)c1ccccc1F (centres undefined) | -14.2 | 
2 | Cc1ccc2oc3c(c(=O)c2c1)C(c1ccc(O)cc1)N(Cc1ccc2c(c1)OCO2)C3=O (centres undefined) | 5.68 | 
3 | Cc1nnc(N2CCCC(C(=O)NCCN(C)C)C2)c2nn(-c3ccccc3)c(C)c12 (centres undefined) | -0.421 | 
4 | CCOc1ccc(C(=O)NC(=S)Nc2ccc(N3CCOCC3)c(Cl)c2)cc1[N+](=O)[O-] | 23.6 | 
5 | Cn1c(=O)c2c(nc(Oc3ccc(C#N)cc3)n2Cc2ccc(Cl)cc2Cl)n(C)c1=O | -7.43 | 
6 | COc1cc2nc(SCc3ccc(F)cc3)n3nc(CCn4c(C)nc5ccccc54)nc3c2cc1OC | 3 | 
7 | CCOC(=O)c1cnc2c(C)cc(Cl)cc2c1NCCc1ccc(OC)c(OC)c1 | -7.55 | 
8 | COc1cc(OC)cc(-c2nc3nc(C)c(CCC(=O)Nc4ccc(C)cc4)c(C)n3n2)c1 | -8.3 | 
9 | COC(=O)c1ccc(C2C(C(=O)Nc3ccccc3)=C(C)Nc3nc4ccccc4n32)cc1 (centres undefined) | -12.9 | 
10 | COc1cccc(CNC(=O)Cn2ncn3c(cc4ccccc43)c2=O)c1 | -12.9 | 
11 | COc1ccc(OCCCn2c(C)nc3cc(C)c(C)cc32)cc1 | -4.77 | 
12 | Cc1ccc2sc(N(Cc3cccnc3)C(=O)C3COc4ccccc4O3)nc2c1C (centres undefined) | 0.662 | 
13 | Cc1cccc(N2CCN(C3=C(c4ccccc4)C(=O)c4ccccc43)CC2)c1C | -1.76 | 
14 | CCOc1ccccc1C(=O)Nc1ccc(S(=O)(=O)N2CCCCC2c2cccnc2)cc1 (centres undefined) | -13.3 | 
15 | COc1ccccc1OCCC(=O)OCC(=O)NC(=O)NC(C)(C)C | 6.23 | 
16 | Cc1cc2n(n1)C(c1cc(C(C)(C)C)c(O)cc1O)Nc1ccccc1-2 (centres undefined) | -7.92 | 
17 | Fc1ccc(Nc2nc(SCc3ccccc3Cl)nc3ccccc23)cc1 | -45.3 | 
18 | CSc1nsc(SC)c1NC(=O)OC1CCCCC1 |  | 4.47 µM (active)
19 | C=Cc1ccc(Cn2c(C(=O)OC)cc3sc(C)cc32)cc1 | -8.79 | 
20 | COc1ccccc1NC(=O)c1sc2nc(C)c(C(=O)Nc3ccc(Cl)cc3)c(-c3ccc(Br)cc3)c2c1N | 0.809 | 
21 | Cc1ccc(Cl)cc1NC(=O)COC(=O)CC(C)(C)C | 7.7 | 
22 | O=C(NC1CC(=O)N(c2ccccc2)C1)c1ccco1 (centres undefined) | 11.5 | 
23 | O=C(CSc1nccc(=O)[nH]1)Nc1ccc(N2CCOCC2)c(Cl)c1 | 1.41 | 
24 | CCn1c2c(c(=O)n3ncc(C(=O)N4CCN(c5ccccc5)CC4)c13)CN(Cc1ccc(OC)cc1)CC2 | -35 | 
25 | COc1ccc(OC)c(CCNC(=O)CCCn2c(=O)c3cccn3c3cccnc32)c1 | -8.83 | 
26 | CC(C)CCNC(=O)CSc1nc2ccccc2nc1Cc1ccc(Cl)cc1 | 9.91 | 
27 | COc1cccc(NC(=O)CSC2=Nc3ccccc3C3=NC(CC(=O)NC4CCCCC4)C(=O)N23)c1 (centres undefined) | -14.8 | 

Row | SMILES | growth rescue [%] | Potency
28 | Cc1cccc(N(C)C(=O)CS(=O)(=O)c2cccc3nsnc23)c1 | -5.59 | 
29 | Cc1ccc(C(=O)CSc2nc(-c3ccccc3)nc3c2CCCC3)c(C)c1 | -11.5 | 
30 | Cc1ccccc1-n1c(=O)c2ccccc2n(Cc2ccc(F)cc2)c1=O | 8.53 | 
31 | Cc1nnc(N2CCC(C(=O)Nc3ccc(F)cc3)CC2)c2nn(-c3ccc(Cl)cc3)c(C)c12 | 5.45 | 
32 | CC(C)n1c(=S)[nH]c2cc(C(F)(F)F)ccc21 |  | 12.6 µM (active)
33 | CCOC(=O)C1CCN(C(=O)CSc2c3c(nc4ccc(Cl)cc24)CCCC3)CC1 | -29.2 | 
34 | O=C(CNS(=O)(=O)c1cccs1)N1CCN(c2ccccc2Cl)CC1 | 5.4 | 
35 | COc1ccccc1OCC(=O)Nc1nnc2n1CCS2 | -8.79 | 
36 | C#CCOc1ccc(C2CC(=O)Nc3c2c(C)nn3-c2nc(C)cc(C)n2)cc1 (centres undefined) | 2.23 | 
37 | COc1ccc(OC)c(-n2nnc3c(sc4nc(C)c(Br)c(C)c43)c2=O)c1 | -12.2 | 
38 | Cc1ccc([C@H]2N[C@]3(CCCN(Cc4ccccc4)C3=O)[C@H]3C(=O)N(Cc4ccccc4)C(=O)[C@@H]23)cc1 | -6.57 | 
39 | CCOC(=O)c1ccc(NC(=O)Cn2cc(S(=O)(=O)Cc3ccccc3F)c3ccccc32)cc1 | -11.8 | 
40 | Cc1ccc(C2c3[nH]c4ccccc4c3CCN2C(=O)c2cccc(C)c2)cc1 (centres undefined) | -11.7 | 
41 | COCCNC(=O)CSc1nc(-c2ccccc2)[nH]c1-c1ccc(C)cc1 | -13.5 | 
42 | CCCCNC(=O)C1CCCN(c2nnc(C)c3c(C)n(-c4ccc(Cl)cc4)nc23)C1 (centres undefined) | -17.8 | 
43 | Cc1ccc(C(=O)N2CCc3cc(CNC(=O)c4ccc(Br)cc4)ccc32)cc1 | -7.59 | 
44 | CCOC(=O)c1cnc2c(C)cc(C)cc2c1Nc1ccc(N2CCOCC2)cc1 | -5.22 | 
45 | CN(Cc1ccccc1)C(=O)c1cc2c(=O)n(C)c3ccccc3c2s1 | -23.3 | 
46 | Cc1cccc(NC(=O)C2CCCN2S(=O)(=O)c2cccc3nsnc23)c1C (centres undefined) | -2.47 | 
47 | COc1cccc(CNC(=O)CN2C(=O)CCc3cc(S(=O)(=O)N4CCOCC4)ccc32)c1 | -1.3 | 
48 | CCN1C(=O)[C@H]2[C@@H](c3ccc(C(F)(F)F)cc3)N[C@]3(CCCN(Cc4ccc(Br)cc4)C3=O)[C@H]2C1=O | 27.1 | 
49 | O=C(CCC1N=C2c3ccccc3N=C(SCc3ccccc3F)N2C1=O)NCCc1ccccc1 (centres undefined) | -8.87 | 
50 | Cc1ccc(C(=O)Nc2ccc3[nH]c(=O)c(=O)[nH]c3c2)cc1 | -7.86 | 
51 | Cc1onc(-c2ccc(F)cc2F)c1C(=O)Nc1cccc(C(F)(F)F)c1 | 14.6 | 
52 | COc1ccccc1N1CCN(C(=O)C2CCN(S(=O)(=O)c3c(C)noc3/C=C/c3ccc(C)cc3)CC2)CC1 | -1.97 | 
53 | Cn1c(=O)c2c(ncn2CC(=O)Nc2cccc(C(F)(F)F)c2)n(C)c1=O | -3.94 | 
54 | COc1ccc(C2C(=O)N(C3CCCCC3)CC(=O)N2Cc2ccccc2Cl)cc1OC (centres undefined) | -19.9 | 
